Here are results for 51 compounds from PubChem BioAssay AID1851 (National Center for Advancing Translational Sciences (NCATS), 2009).

Hit rate of the full screen: of about 16,000 compounds, about 5,100 (32%) were called active. Inconclusive results (about 25%) are left out. The list shows a part of the results. Unmarked numbers belong to inactive results. Calls come from the whole dose curve; as a rule, active = well fitted curve in the direction sought with a large enough effect; inconclusive = small, poorly fitted or top-dose-only effect, or effect the other way; inactive = no such curve, though single readings can be large or run the other way.
% is set by controls: 0 for no effect and ±100 for the full control effect.

In this assay the target is Cytochrome P450 3A4 (Homo sapiens) (UniProt P08684). Kind of assay: Cytochrome panel assay with activity outcomes. To be noted: recombinant CYP, pro-luciferin dealkylation, luminescence, p450-cyp3a4; series mostly up to 57.1 µM; activity, negative = inhibition: at the top concentration.
Cytochrome P450 3A4 (Homo sapiens), sequence (P08684 whole entry, looked up): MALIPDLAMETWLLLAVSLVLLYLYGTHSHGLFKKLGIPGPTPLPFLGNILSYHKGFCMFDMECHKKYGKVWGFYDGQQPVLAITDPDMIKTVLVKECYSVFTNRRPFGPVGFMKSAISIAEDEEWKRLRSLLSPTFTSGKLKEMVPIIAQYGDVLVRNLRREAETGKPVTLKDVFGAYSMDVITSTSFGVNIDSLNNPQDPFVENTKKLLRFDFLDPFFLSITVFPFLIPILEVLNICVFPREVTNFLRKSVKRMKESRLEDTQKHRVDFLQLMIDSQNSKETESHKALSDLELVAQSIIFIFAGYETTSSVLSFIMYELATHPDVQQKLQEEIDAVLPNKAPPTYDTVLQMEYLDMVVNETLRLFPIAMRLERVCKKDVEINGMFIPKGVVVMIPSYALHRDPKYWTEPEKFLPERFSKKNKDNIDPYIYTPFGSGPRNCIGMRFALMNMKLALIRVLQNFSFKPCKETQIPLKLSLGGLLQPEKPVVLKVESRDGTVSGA
In the case of `Cc1cc(C)c(-c2cc([C@H](C)O/N=C3/[C@H]4OC4[C@@H](O)[C@H]4[C@H]3CCn3c(=O)n(-c5ccccc5)c(=O)n34)on2)c(C)c1` (stereo partly specified), the activity, negative = inhibition was -41% [at 11.4 µM].

Usually AC50 stands for the concentration giving half of the maximal activity seen. On to `COCCn1c(=O)c(-c2cn(C)c3ccccc23)nc2cncnc21`, for which the AC50 is 3.16 µM (active).

With `CCc1ccc(OCCCC(=O)Nc2ccc(N3CCCCC3)cc2)cc1`, the “activity, negative = inhibition” value is -10.4%.

With `CCOC(=O)c1[nH]c2cc3c(cc2c1NC(=O)CN1CCc2ccccc2C1)OCO3`, the AC50 was 0.708 µM (active).

`O=C(c1ccncc1)N1CCC2(CC1)CN(Cc1cc(C(F)(F)F)cc(C(F)(F)F)c1)C2`: the AC50 is 5.01 µM (active).

On to `CCc1cc2c(NCCO)ncnc2s1`, for which the “activity, negative = inhibition” value is -18.7%.

For `CCc1nnc(NC(=O)CSc2nc3cc4c(cc3cc2C)OCCO4)s1`, the AC50 was 14.1 µM (active).

Take `N[C@@H](Cc1ncccn1)C(=O)O`: the activity, negative = inhibition is 6.81% [at 11.4 µM].

Take `COc1ccc(Cl)cc1NC(=O)C12CCC(C)(C(=O)O1)C2(C)C` (stereo unspecified): the AC50 is 15.8 µM (active).

Consider `Cc1ccc(-n2c(N)c(C(=O)NCc3ccco3)sc2=S)cc1`, for which the half-maximal activity concentration (AC50) is 25.1 µM (active).

In the case of `C=CC[C@@H]1C=C[C@@H](O/N=C(/C)CCC(=O)OC[C@@H]2O[C@H](C#Cc3ccccc3)C=C[C@@H]2Oc2ccc(C)cc2)[C@@H](CO)O1`, the concentration at half-maximal activity (AC50) was 5.01 µM (active).

On to `FC(F)(F)c1nnc(-c2ccccc2)nc1Sc1ccccc1`, for which the “activity, negative = inhibition” value was -29.6%.

Regarding `O=C(N/C(=C/c1cccs1)c1nc2ccccc2[nH]1)c1ccccc1`, the AC50 is 14.1 µM (active).

With `O=C(CSc1ccccc1)Nc1ccc(NC(=O)c2ccco2)cc1`, the “activity, negative = inhibition” value was -25.4%.

Take `C=CCn1c(Cc2ccc(OC)cc2)nnc1SCC(=O)c1cccc([N+](=O)[O-])c1`: the AC50 is 1.41 µM (active).

As for `Cc1c(Cl)c([N+](=O)[O-])nn1CC(=O)Nc1c(C)n(C)n(-c2ccccc2)c1=O`, the “activity, negative = inhibition” value is -28.3%.

For `CCN(CCCNC(=O)C1CCN(S(=O)(=O)CC)CC1)c1cccc(C)c1`, the AC50 is 11.2 µM (active).

With `Cc1cnn(-c2cc(N/N=C/c3ccccc3)ncn2)c1`, the “activity, negative = inhibition” value was -6.74%.

With `COc1ccc(-n2ccnc2SCC(=O)Nc2ccccc2)cc1`, the AC50 was 11.2 µM (active).

As to `COc1ccc(CNC(=O)c2cnc(C)cn2)cc1`, the AC50 was 2 µM (active).

For the compound `COc1ccccc1CNc1nc(-c2cccc(C#N)c2)nc2ccccc12`, the AC50 is 10 µM (active).

`CCCS(=O)(=O)N1CCCC(C(=O)NCCN2CCOCC2)C1` (stereo unspecified): the activity, negative = inhibition is 0.644% [at 11.4 µM].

As for `CS(=O)(=O)N1CCC[C@@]2(CCN(c3ccncc3)C2)C1`, the AC50 was 7.94 µM (active).

For `N#Cc1c(-c2ccccc2)nc(-c2ccccc2)[nH]c1=O`, the “activity, negative = inhibition” value was -11%.

As for `C/C(CCN1CCCc2nc(C)c(C)cc21)=N\OC[C@@H](O)[C@@H]1O[C@@H]2OC(C)(C)O[C@@H]2[C@H]1O`, the activity, negative = inhibition is -10.8% [at 11.4 µM].

For the compound `CC(C)N(CCNC(=O)C1CCC(=O)N1Cc1ccc(F)cc1)Cc1ccccc1` (stereo unspecified), the “activity, negative = inhibition” value is -25.2%.

Take `Cc1cc2c(=O)[nH]c(N)nc2nc1C`: the “activity, negative = inhibition” value was -3.61% [at 11.4 µM].

As for `COC(=O)[C@@H]1C[C@H]1[C@@H](NC(C)=O)c1ccccc1`, the “activity, negative = inhibition” value was -18.2%.

With `COc1ccc2[nH]cc(CCNc3ncncc3-c3ccc(C(=O)N(C)C)cc3)c2c1`, the AC50 was 1 µM (active).

As for `CCOC(=O)N1CCN(C(=O)c2ccc(OC)c(OC)c2)CC1`, the “activity, negative = inhibition” value is 14%.

As for `CCn1c2ccccc2c2cc(NS(=O)(=O)c3ccccc3C)ccc21`, the AC50 is 1 µM (active).

`Cc1ccccc1-c1cncnc1NCc1cccs1`: the concentration at half-maximal activity (AC50) was 0.501 µM (active).

As for `COc1ccc(CNc2ccnc(-c3c(C)noc3C)n2)c(OC)c1`, the AC50 is 2.51 µM (active).

Turning to `Cc1ccc(N=Nc2c(N)n(-c3ccccc3)[nH]c2=O)cc1`, the AC50 is 11.2 µM (active).

Regarding `COc1ccc2nc(C)cc(SCC(=O)Nc3c(C)cc(C)cc3C)c2c1`, the AC50 was 2.51 µM (active).

For the compound `CC(=O)CC(=O)Nc1ccc2ccccc2c1`, the activity, negative = inhibition was -28.5% [at 11.4 µM].

`COc1cccc(C2=NOC(C(=O)Nc3cccnc3)C2)c1` (stereo unspecified): the AC50 was 12.6 µM (active).

On to `Cc1cc(NC(=O)CN2C(=O)NC(C)(c3ccc(OC(F)F)cc3)C2=O)no1` (stereo unspecified), for which the “activity, negative = inhibition” value was -24.5%.

Consider `NS(=O)(=O)c1ccc(NCc2cnc3ccccc3n2)cc1`, for which the activity, negative = inhibition was -7.19% [at 11.4 µM].

As for `O=C(N/N=C1/C[C@@H](O)[C@@H](O)[C@@H]2[C@@H]3C(=O)N(Cc4ccccc4)C(=O)[C@H]3CC[C@@H]12)OCc1ccccc1`, the activity, negative = inhibition is -17.8% [at 11.4 µM].

Regarding `CC[N+](CC)(CC)CC`, the “activity, negative = inhibition” value was -3.53%.

For the compound `CCCCCCCCCCCCC/C=C\[C@@H](O)[C@H](CO)NC(C)=O`, the “activity, negative = inhibition” value is -16.3%.

`COc1ccc2sc3ccccc3c(=O)c2c1OC`: the AC50 was 17.8 µM (active).

`O=C(N/N=C/c1ccccn1)c1ccc(Br)o1`: the “activity, negative = inhibition” value is 1.3%.

In the case of `C/C(CCN1CCCCc2nc(C)c(C)cc21)=N\O[C@@H](C)c1cc(-c2c(C)cc(C)cc2C)no1`, the AC50 was 3.98 µM (active).

Consider `O=C(N/N=C/C=C/c1ccc([N+](=O)[O-])cc1)c1cccs1`, for which the “activity, negative = inhibition” value is -1.51%.

`COc1ccc(Oc2ncc3nc(-c4cccs4)c(=O)n(C)c3n2)cc1`: the AC50 was 3.98 µM (active).

Consider `O=c1c(-c2ccccc2)c(O)c2cccc3c2n1CCC3`, for which the “activity, negative = inhibition” value is -13.8%.

Take `c1ccc2sc(SCSc3nc4ccccc4s3)nc2c1`: the AC50 is 3.16 µM (active).

Consider `c1ccc2c(CC3=NCCN3)cccc2c1`, for which the activity, negative = inhibition was -2.7% [at 25.6 µM].

As for `Cc1cc(Cl)ccc1OC(C)C(=O)Nc1ccc(S(=O)(=O)Nc2cnc3ccccc3n2)cc1` (stereo unspecified), the activity, negative = inhibition is -1.77% [at 2.29 µM].
